Only some compounds are listed: those with a hit (about 6.3% of all), similar ones and a draw of the others.
HepG2 tox: qHTS for Inhibitors of TGF-b: Cytotox Counterscreen. HepG2 CAGA-GFP viability, ATP luminescence, 18 h. Potency, µM (doses to about 46.1 µM), inactives show at the top dose activity change, negative = cytotoxicity, hits mostly cytotoxic. actives 0.76% (n = 410,000). AID 588856, 2011
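HepG2 CAGA-GFP cells (1000/well, DMEM with 1% FBS) received compound, then TGF-beta at 500 pg/mL final, and were incubated 18 hours at 37 degrees C. Viability was read by CellTiter-Glo luminescence. Media-only wells were set as complete cell-killing and DMSO as no toxicity.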
TGFb SMAD3 inh: qHTS for Inhibitors of TGF-b | HepG2 CAGA-GFP TGF-b/SMAD3 reporter, GFP fluorescence, 18 h; TGF-beta stimulated, 500 pg/mL final | Potency, µM (titrated, usually from 46.1 µM), inactives show top-dose activity, negative = inhibition, actives largely listed as inhibitors | actives 1.2% (n = 410,000); also: % is scaled to controls: 0 for no effect and ±100 for the full control effect; nearly all actives have a fitted effect of over 65% in size
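TGF-beta reporter screen: HEPG2 CAGA-GFP, 1% FBS, 500 pg/mL TGF-beta final, 18 h; per-cell GFP summed per well; curves fitted and categorized by class.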
RORg inh: qHTS for inhibitors of ROR gamma transcriptional activity | Nuclear receptor ROR-gamma (Mus musculus), P51450 | Drosophila S2 Gal4-RORgamma UAS-luciferase reporter, 20 h | Potency, µM (doses to about 53.6 µM), for the others: at the highest dose activity change, negative = inhibition, actives largely listed as inhibitors | actives 5.4% (n = 310,000) | AID 2551, 2010; also: % is scaled to controls: 0 for no effect and ±100 for the full control effect; nearly all actives have a fitted effect of over 60% in size
Target sequence (P51450 whole entry, looked up, the tested form may be a part): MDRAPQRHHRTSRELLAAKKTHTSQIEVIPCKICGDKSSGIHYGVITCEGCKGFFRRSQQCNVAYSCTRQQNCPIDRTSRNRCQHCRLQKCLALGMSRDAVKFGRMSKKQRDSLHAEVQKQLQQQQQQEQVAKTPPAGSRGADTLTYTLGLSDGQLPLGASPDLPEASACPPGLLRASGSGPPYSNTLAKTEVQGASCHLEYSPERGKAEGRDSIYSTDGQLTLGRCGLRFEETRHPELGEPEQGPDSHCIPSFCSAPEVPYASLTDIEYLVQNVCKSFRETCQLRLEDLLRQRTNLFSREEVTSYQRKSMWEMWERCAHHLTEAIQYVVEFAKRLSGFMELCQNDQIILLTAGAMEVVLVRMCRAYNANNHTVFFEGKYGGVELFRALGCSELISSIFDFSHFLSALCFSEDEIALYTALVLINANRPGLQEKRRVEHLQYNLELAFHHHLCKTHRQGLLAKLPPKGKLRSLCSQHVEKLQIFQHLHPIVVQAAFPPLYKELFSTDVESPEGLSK
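ROR gamma transcriptional activity was tracked as Gal4-UAS luciferase output in stably transfected Drosophila Schneider cells, with compound added 1 hr before 700 uM copper sulfate induction and a 20 hr ambient-temperature incubation.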
VP16 counter: VP16 counterscreen qHTS for inhibitors of ROR gamma transcriptional activity; actives 3.5% (n = 310,000); Potency, µM (series often up to 53.6 µM), for the others: at the top dose activity, negative = inhibition, hits mostly inhibitors; AID 2546, 2010; Drosophila S2 Gal4-VP16 UAS-luciferase, luminescence, 20 h;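 also: Gal4-VP16 expression switched on by copper sulfate through the metallothionein promoter; % is scaled to controls: 0 for no effect and ±100 for the full control effect; nearly all actives have a fitted effect of over 50% in size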
S2 tox: Viability Counterscreen for Primary qHTS for Inhibitors of ATXN expression | S2 cells (HEK-293 line with an ATXN2-luciferase reporter) viability, CellTiter-Fluor protease fluorescence, 24 h | Potency, µM (series often up to 56.7 µM), usual class: cytotoxic | actives 0.49% (n = 400,000); also: nearly all actives have a fitted effect of over 40% in size
ATXN2 expr inh: Primary qHTS for Inhibitors of ATXN expression; actives 0.72% (n = 360,000); HEK-293 ATXN2-luciferase reporter, luminescence, 24 h; Potency, µM (series often up to 57 µM), for the others: at the highest dose activity change, negative = inhibition, usual class: inhibitors; also: % is scaled to controls: 0 for no effect and ±100 for the full control effect; nearly all actives have a fitted effect of over 55% in size
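ATXN2-luciferase reporter cells (luciferase flanked by upstream and downstream ATXN2 gene portions) were treated 24 h at 37 °C with compounds at up to 57 uM. SteadyGlo luminescence gave expression; GF-AFC fluorescence gave viability.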
Starred values were filed as active, the others as inactive; i = inactive; ? = inconclusive; · = no result given; [ ] = another dose, or the depositor's remark. Calls follow the shape of the dose curve; as a rule, active = well fitted curve in the direction sought with a large enough effect; inconclusive = small, poorly fitted or top-dose-only effect, or another doubt; inactive = no such curve, though single readings can be large; an effect the other way counts as inactive or inconclusive. Potency is read from the fitted curve at half-maximal effect.

SMILES	HepG2 tox	TGFb SMAD3 inh	RORg inh	VP16 counter	S2 tox	ATXN2 expr inh
CCc1cccc(NC(=O)c2oc3ccc4c(c3c2C)C(=O)CC(C)(C)O4)c1	-17%	4%	·	·	i	87%
CC(C)NC(=S)N/N=C/c1ccccc1[N+](=O)[O-]	-24%	0%	1.8µM*	5.6µM*	i	8%
CC(C)Oc1ccc(C(=O)NC2=NCCS2)cc1	11%	-7%	10µM*	1%[10 µM]	i	-37%
CCOC(=O)[C@@H]1[C@H]2COc3cc(OC)ccc3[C@@H]2N2C(=O)N(c3ccc(Br)cc3)C(=O)[C@@]12C	0%	1%	7.9µM*	-3%	?	-10%
O=C(CN1C(=O)NC2(CCCCC2)C1=O)NCCc1ccccc1	0%	-20%	·	·	i	·
O=C(C1CCC(Cn2c(=S)[nH]c3ccccc3c2=O)CC1)N1CCN(c2ccccn2)CC1 (stereo not drawn)	-2%	-17%	5.6µM*	?	i	?
O=C(N/N=C/c1ccc([N+](=O)[O-])o1)c1cc(-c2cccc(Br)c2)nc2ccccc12	-65%	-11%	3.2µM*	?	?	?
CCOC(=O)c1sc(NC(=O)c2ccc(Br)o2)cc1C	-10%	11%	?	-8%	i	105%
CCOc1ccccc1NC(=O)Nc1ccc(Cl)cc1	-40%	?	?	?	i	12%
CCCN1C(=S)c2ccccc2C1c1ccccc1 (stereo not drawn)	-6%	11%	10µM*	-1%	i	-14%
S=c1[nH]nc(CSc2nc3ccccc3s2)n1C1CCCCC1	-20%	8%	0.2µM*	1.3µM*	i	8%
O=C(CC(Nc1cccc(Cl)c1Cl)C(=O)O)c1ccccc1 (stereo not drawn)	-1%	-14%	11µM*	26%[10 µM]	?	-19%
CC1(C)S[C@@H]2[C@H](NC(=O)[C@H](NC(=O)N3CCN(S(C)(=O)=O)C3=O)c3ccccc3)C(=O)N2[C@H]1C(=O)O	·	·	4%	2%	·	·
CCOc1ccc(NC(=O)c2c(NCc3cccnc3)sc3c2CCC(C)C3)cc1 (stereo not drawn)	-41%	13µM*	·	·	·	·
O=C(NC(=S)Nc1cccc2cccnc12)c1ccccc1	4%	26%	2.2µM*	6.3µM*	i	0%
O=S(=O)(c1ccccc1)N1CCN(C(=S)Nc2ccccc2)CC1	-1%	-13%	-15%	-5%	i	1%
CCCCn1nnc(NC(=O)c2ccc(-c3ccccc3[N+](=O)[O-])o2)n1	7%	-15%	9%	-6%	?	·
COc1ccc(CNCCC(c2ccc(OC(C)C)cc2)c2ccccc2OC)cc1 (stereo not drawn)	-79%	?	?	?	?	25µM*
CCCN1CCN(CCCNC(=O)c2ccc3c(c2)sc2nc(-c4ccc(OCC)cc4)cn23)CC1	-27%	28%	·	·	·	·
COc1ccc(C(=O)NCC(=O)N/N=C/c2ccco2)cc1OC	-8%	-4%	3%	9%	i	0%
O=C(NNS(=O)(=O)c1ccc2ccccc2c1)c1cc(-c2ccccn2)nc2ccccc12	-2%	-13%	8%	7.9µM*	i	·
COc1ccc2cc(C(=O)C3CCCN(Cc4ccccn4)C3)ccc2c1 (stereo not drawn)	-44%	?	3.2µM*	?	?	0%
CCc1ccc2[nH]c3nc(SCC(=O)NNC(=O)c4ccc(C(C)(C)C)cc4)nnc3c2c1	6%	-2%	13µM*	0%[0.365 µM]	?	?
Fc1ccc(N2CCN(C3=Nc4cccc5cccc3c45)CC2)cc1	-35%	?	13µM*	-5%	i	2%
C=CCn1c(SCC)nc2sc3c(c2c1=O)CCc1ccccc1-3	0%	?	-11%	4%	i	18%
SMILES	HepG2 tox	TGFb SMAD3 inh	RORg inh	VP16 counter	S2 tox	ATXN2 expr inh
Cc1ccc(S(=O)(=O)Nc2c(Cl)c(Cl)c(O)c3ccccc23)cc1	·	·	18µM*	?	·	·
Cc1ccc(CNC(=S)NC2CCC(C(C)(C)C)CC2)cc1 (stereo not drawn)	-24%	?	2.8µM*	5µM*	i	-25%
COCC1CCCN(Cc2ccc3c(c2)CN(C(=O)c2ccc(OC)nc2OC)CCO3)C1 (stereo not drawn)	·	·	·	·	i	·
CCc1ccc(/C=N/NC(=O)c2cc(C3CC3)nc3ccc(Br)cc23)s1	-33%	-27%	2.2µM*	1.6µM*	i	-9%
COc1ccc(N(Cc2ccccc2)C(=O)OC(C)(C)C)c(C(=O)N(C)OC)c1	-3%	1%	·	·	i	-12%
CCOc1ccccc1C1CC(=O)NC(C)=C1C(=O)OCc1ccc(C)cc1 (stereo not drawn)	-52%	?	·	·	i	2%
CC1(C)OC[C@@H]2O[C@@]3(C(=O)O)OC(C)(C)O[C@@H]3[C@@H]2O1	·	·	-9%	2%	·	·
CCn1cc(C(=O)NC2CCCc3c2cnn3-c2cccc(C)c2C)cn1 (stereo not drawn)	·	·	-7%	1.3µM*	·	·
Cc1ccc(S(=O)(=O)NCCc2nnc3ccc(SCc4ccc(F)cc4)nn23)cc1	-35%	0%	·	·	·	·
Cc1cc(C(=O)CCl)c(C)n1CCc1ccccc1	7.9µM*	?	17%	-12%	?	-33%[11.3 µM]
CN(C)/C=C(\C#N)C(=O)N/N=C/c1ccc(F)cc1	0%	-9%	14%	1%	i	14%
C[C@H](CO)N1C[C@H](C)[C@@H](CN(C)C)Oc2c(NS(=O)(=O)c3cn(C)cn3)cccc2C1=O	-9%	-9%	·	·	i	-1%
CCOC(=O)c1ccc(NC(=S)Nc2cccc(C)n2)cc1	-28%	7%	0.89µM*	?	i	-1%
CC(C)C(=O)NCC1CCC2(CCN(Cc3ccc(-c4cccc(Cl)c4)o3)CC2)O1 (stereo not drawn)	·	·	·	·	i	·
CC(=O)c1ccc(N2CCN(C(=O)C3CCN(S(=O)(=O)c4ccc(Br)s4)CC3)CC2)cc1	-1%	?	·	·	i	?
Cc1ccc(SCCC(=O)OCn2nnc3ccccc3c2=O)cc1	-12%	3%	-8%	-7%	i	-17%
Cc1cc(C)[n+](C)c2ccccc12	-25%	5%	·	·	·	·
C[C@@H]1C=C[C@](Cc2ccccc2)(C(=O)NCCN2CCOCC2)N1C(=O)c1ccccc1	·	·	-18%	-2%	·	·

Compound activity deposited in PubChem by National Center for Advancing Translational Sciences (NCATS).
